SMILES strings stand for the structures. “And” between values parts separate entries of the source, which are not always exact repeats. Equal entries are not always repeated. Results filed as inconclusive are left out. The source made the active and inactive calls. How the source made its calls, unless noted: active means hit-call score of the fitted dose curve at least 0.9, where 1 is the maximum; inconclusive means response in the unintended direction; inactive means score below 0.9.

Assay [1] in a line: STM_H9_OrnCyssISnorm_ratio: Stemina devTOX quickPredict H9 human embryonic stem cell (hESC)-based Assay for Ornithine (ORN):Cystine (CYSS) Ratio (AID 2283714). In short, it runs like this:
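Undifferentiated H9 hESCs were exposed to compound for 72h with media and chemical replaced every 24h. Final 24-h conditioned media were deproteinized and analysed by UPLC-HRMS. ORN and CYSS peak areas were normalized to C13 internal standards and the ratio taken versus 0.1% DMSO.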

Assay [2] in a line: CEETOX_H295R_MTT_cell_viability: Viability Assessment in the CeeTox HT-H295R MTT Assay (AID 2283718; active means hit-call score of the fitted dose curve at least 0.9, where 1 is the maximum; inactive means score below 0.9). In short, it runs like this:
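H295R cells prestimulated 48 h with 10 uM forskolin, then exposed 48 h to test chemical (0.1% DMSO final). Viability by MTT (0.5 mg/ml, 4 h, 37 C), absorbance 570/650 nm; percent change versus DMSO, bidirectional fit.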

Assay [3] is described as follows: Tanguay_ZF_120hpf_ActivityScore_legacy: (Legacy) Oregon State University Tanguay Lab 120 Hour Post-fertilization zebrafish Assay Score for Activity (AID 2283742).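 On AC50: static exposure from 6 hpf until 120 hpf at 28 °C.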 In short, it runs like this:
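Tropical 5D wild-type zebrafish embryos, dechorionated with pronase at 4 hpf, were exposed singly from 6 hpf to 120 hpf statically at 28C in 0.64% DMSO. Malformations and mortality were scored as binary by brightfield, with the activity score combining 18 morphology components.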

Assay [4] has as its target Luciferin 4-monooxygenase (Photinus pyralis) (UniProt P08659). The assay is described as follows: CCTE_Simmons_QuantiLum_inhib_2: CCTE's Firefly Luciferase Inhibition Assay, Simmons Lab (AID 2283767).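 On AC50: potency for inhibitors that lower luciferase luminescence relative to DMSO.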 In outline:
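Cell-free recombinant firefly luciferase (5 ng/well) in 200mM potassium phosphate with 1 mg/ml BSA, 30 min at 37C with 8 concentrations from 5 nM to 87.5 uM [final], 0.5% DMSO. Luminescence read after D-luciferin (150uM)/dATP (147uM) reagent injection, pH 7.8; triplicates.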

Assay [5] deals with zebrafish Estrogen Receptor (ESR2B), gene 317733. The assay is described as follows: ATG_zfER2b_XSP1: Attagene TRANS-FACTORIAL Multi-Species (XSP1) HepG2 Assay for zebrafish Estrogen Receptor (ESR2B) (AID 2283773). In short, it runs like this: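 HepG2 cells transiently transfected with multiple GAL4-UAS reporter units expressing chimeric zebrafish ER2b-Gal4; 24 h chemical exposure with 3 nM 6-alpha-fluorotestosterone present. Reporter mRNA measured by RT-PCR and capillary electrophoresis; gain of signal fitted versus DMSO.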

For assay [6], the system named is frog Estrogen Receptor (ESR2), gene 100174814. The assay is described as follows: ATG_frER2_XSP1: Attagene TRANS-FACTORIAL Multi-Species (XSP1) HepG2 Assay for frog Estrogen Receptor (ESR2) (AID 2283774). In short, it runs like this: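 HepG2 cells transiently transfected with GAL4-UAS multiplexed reporter units expressing chimeric NR-Gal4 proteins; reporter mRNA measured 24 h after dosing by RT-PCR, FAM labeling, HpaI digestion and capillary electrophoresis. Gain-of-signal relative to DMSO; 3 nM 6-alpha-fluorotestosterone present.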

The nature of assay [7]: ACEA_AR_agonist_AUC_viability: ACEA Biosciences xCELLigence Real-Time Cell Analysis on Androgen Receptor Agonism for Viability (AID 2283775).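 On AC50: viability read 80 hours after compound addition.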 In short, it runs like this: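 Real-time impedance tracking of 22Rv1 growth, readings every 5 min for 5 h then hourly; area-under-curve viability endpoint at 80 hours, relative to DMSO. Compounds at eight concentrations, 1:4 steps, top 100 uM, n = 2.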

Assay [8] is described as follows: ACEA_AR_antagonist_AUC_viability: ACEA Biosciences xCELLigence Real-Time Cell Analysis on Androgen Receptor Antagonism for Viability (AID 2283776).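 Further: 22Rv1 human prostate cancer cells growing on impedance electrode plates; hits lower the growth signal relative to DMSO meaning cytotoxicity.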 In outline: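 Real-time electrical impedance tracks 22Rv1 proliferation after continuous compound exposure (top 100 uM final, 1:4 steps, 8 concentrations). The 80 h area-under-curve serves as the cytotoxicity readout relative to DMSO.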

Assay [9] in a line: ArunA_CellTiter_hNP: Viability Assessment in the ArunA Biomedical's Oris Neural Crest (hNC) Cell Migration Assay (AID 2283753). In short, it runs like this:
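H9-derived hNP1 neuroprogenitors, 60,000/well on Matrigel, cultured 16 h, then 72 h chemical exposure in test medium. Cell titer via CellTiter Aqueous One; positive-direction fit vs DMSO.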

The nature of assay [10]: ArunA_Migration_hNP: ArunA Biomedical's Oris Neuroprogenitor (hNP) Cell Migration Assay (AID 2283754). In short, it runs like this:
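Human H9-derived hNP1 neuroprogenitors on Matrigel with LIF/bFGF, plated around seeding stoppers for 16 h at 37C; stoppers removed at start of 72 h chemical exposure. Calcein-AM staining, fluorescence 494/517 nm in detection zone; loss-of-signal vs DMSO; cytochalasin D control.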

Assay [11] is described as follows: ArunA_Migration_hNC: ArunA Biomedical's Oris Neural Crest (hNC) Cell Migration Assay (AID 2283755). In short, it runs like this:
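Human H9-derived neural crest stem cells, 60,000/well on Matrigel, 16 h at 37C, then 72 h chemical exposure after seeding-stopper removal. Migration into detection zone read as calcein-AM fluorescence (ex494/em517), relative to DMSO.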

Assay [12] can be described thus: ArunA_NOG_NucleusCount: ArunA Biomedical's Neurite Outgrowth (NOG) Assay for Nucleus Count (AID 2283756). In short, it runs like this: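 Human H9-derived differentiated neurons were exposed for 48 h right after seeding. Hoechst-stained nuclei gated by size and intensity were counted by automated high-content imaging as viable neurons. Loss of signal vs DMSO.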
Assay [13] in a line: ArunA_NOG_NeuriteLength: ArunA Biomedical's Neurite Outgrowth (NOG) Assay for Neurite Length (AID 2283757). In short, it runs like this: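 Differentiated human H9-derived neurons were exposed for 48 h from seeding, then stained with Hoechst and βIII-tubulin. Automated high-content imaging gave total neurite length per valid neuron, counting processes >10 um. Loss of signal was scored versus DMSO.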

Assay [14] can be described thus: ArunA_NOG_NeuritesPerNeuron: ArunA Biomedical's Neurite Outgrowth (NOG) Assay for Neurites Per Neuron (AID 2283758). In short, it runs like this:
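Differentiated human H9-derived neurons exposed to chemicals for 48 h from seeding, then stained with Hoechst and βIII-tubulin/DyLight 488. Automated imaging counted neurites (processes >10 um) per valid neuron; loss of signal versus DMSO scored.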

A short description of assay [15]: ArunA_NOG_BranchPointsPerNeurite: ArunA Biomedical's Neurite Outgrowth (NOG) Assay for Branch Points Per Neurite (AID 2283759). In outline:
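Automated image analysis traced neurites (processes >10 um) from valid cell bodies after Hoechst and βIII-tubulin staining. hNN cells from H9 embryonic stem cells, 48 h exposure. Fitted bidirectionally against DMSO.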

Sequence of Luciferin 4-monooxygenase (Photinus pyralis) (P08659 whole entry, looked up): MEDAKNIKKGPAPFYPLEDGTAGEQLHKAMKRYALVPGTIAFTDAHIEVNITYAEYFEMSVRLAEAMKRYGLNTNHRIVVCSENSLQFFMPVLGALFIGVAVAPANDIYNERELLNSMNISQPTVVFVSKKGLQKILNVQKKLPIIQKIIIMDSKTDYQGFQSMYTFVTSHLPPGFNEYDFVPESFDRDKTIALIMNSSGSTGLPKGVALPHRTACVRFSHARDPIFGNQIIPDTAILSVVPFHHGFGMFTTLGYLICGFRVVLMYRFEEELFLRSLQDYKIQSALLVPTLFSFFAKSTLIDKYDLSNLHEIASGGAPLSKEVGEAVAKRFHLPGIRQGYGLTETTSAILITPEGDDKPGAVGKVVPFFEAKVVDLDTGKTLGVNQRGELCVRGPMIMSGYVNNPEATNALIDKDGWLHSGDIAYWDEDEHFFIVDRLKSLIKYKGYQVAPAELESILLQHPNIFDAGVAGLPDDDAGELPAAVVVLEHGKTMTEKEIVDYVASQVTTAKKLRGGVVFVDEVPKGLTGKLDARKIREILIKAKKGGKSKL

`CCOP(=S)(OCC)Oc1ccc2c(C)c(Cl)c(=O)oc2c1`: the result in assay [1], in assay [2], in [3], in assay [4] and in [7] was inactive. Moreover, the figures for the AC50 in assay [5], in [6] and in assay [8] were 44.6 µM (active), 34.6 µM (active) and 31 µM (active), respectively.
With `CN(C)[C@@H]1C(=O)C(C(N)=O)=C(O)[C@@]2(O)C(=O)C3=C(O)c4c(O)cccc4[C@@](C)(O)[C@H]3[C@H](O)[C@@H]12`, the result in assay [1], in [2] and in [3] was inactive. The AC50 was 4.16 µM (active) in assay [9]; 50 µM (active) in assay [10]; 50 µM (active) in assay [11]; 44.7 µM (active) in [12]; 78.6 µM (active) in [13]; 83.4 µM (active) in assay [14]. Also, the AC50 in assay [15] was 89.6 µM (active); in assay [4], 714 nM (active) and 72.3 µM (active); in [7], 50 µM (active); in assay [8], 50 µM (active).
For `CC(C)[C@H](C(=O)O[C@H](C#N)c1cccc(Oc2ccccc2)c1)c1ccc(Cl)cc1`, the AC50 in [1] is 74.2 µM (active); in assay [3], 1.53 µM (active); in assay [7] it was 17.2 µM (active). Also, the result in assay [2] was inactive.
In the case of `CCCCOC(=O)c1ccccc1C(=O)O`, the compound was called inactive in assay [2], in assay [3], in assay [7] and in assay [8].
For `CNc1cnn(-c2cccc(C(F)(F)F)c2)c(=O)c1Cl`, the result in assay [1], in assay [2], in assay [3], in [7] and in assay [8] was inactive.
For `CCCSP(=O)(OCC)SCCC`, the compound was called inactive in assay [2], in assay [3], in assay [4] and in assay [7]. Besides, in assay [8], the AC50 was 28.8 µM (active).
Take `FC(F)C(F)(F)OCC(Cn1cncn1)c1ccc(Cl)cc1Cl` (centres undefined): the call in assay [2] was inactive. Besides, the AC50 in assay [3] was 0.00154 µM (active); in assay [7] it was 66.4 µM (active); in assay [8] it was 60.5 µM (active).
As for `CC1(C(=O)Nc2ccc(O)c(Cl)c2Cl)CCCCC1`, the outcome in assay [2], in assay [3] and in [4] was inactive. The AC50 was 64.9 µM (active) in [7] and 50 µM (active) in [8].
Consider `Cc1cc(C2CC2)nc(Nc2ccccc2)n1`, for which the values for the AC50 in [3], in assay [7] and in assay [8] were 62.8 µM (active), 75.6 µM (active) and 64.2 µM (active), respectively.
`CSc1nnc(C(C)(C)C)c(=O)n1N`: the compound was classed as inactive in assay [2], in assay [7] and in assay [8].
On to `CC(COc1ccc(Oc2ccccc2)cc1)Oc1ccccn1` (centres undefined), for which the compound was called inactive in [2] and in assay [3]. The AC50 in assay [7] was 58.9 µM (active); in assay [8] it was 64.6 µM (active).
With `CCCOc1nn(C(=O)NS(=O)(=O)c2ccccc2C(=O)OC)c(=O)n1C`, the compound was classed as inactive in assay [3], in assay [7] and in assay [8].
For `CCOP(=O)(OCC)Oc1cc(C)nc(C(C)C)n1`, the call in [3] and in assay [8] was inactive.
Turning to `COc1cccc(C(=O)NN(C(=O)c2cc(C)cc(C)c2)C(C)(C)C)c1C`, the compound was called inactive in assay [2] and in assay [3]. The AC50 in assay [8] is 76.4 µM (active).
For `CC[C@H](C)[C@H]1O[C@]2(C=C[C@@H]1C)C[C@@H]1C[C@@H](C/C=C(\C)[C@@H](O[C@H]3C[C@H](OC)[C@@H](O[C@H]4C[C@H](OC)[C@@H](NC)[C@H](C)O4)[C@H](C)O3)[C@@H](C)/C=C/C=C3\CO[C@@H]4[C@H](O)C(C)=C[C@@H](C(=O)O1)[C@]34O)O2`, the AC50 in assay [3] was 1.49 µM (active); in assay [7], 0.874 µM (active); in assay [8] it was 1.34 µM (active).

For orientation: AC50 means the concentration giving half of the maximal activity seen.

Source of the values: PubChem BioAssay (EPA / NIEHS).
